Pf growth 96h: inhibits malaria parasite growth, 96 h; P. falciparum luciferase reporter growth, 96 h; Potency, µM (top dose mostly 28.7 µM), without a hit: top-dose activity change, negative = inhibition, actives largely listed as inhibitors; 320,000 compounds, 6.9% hits; further: potency means the concentration at half of the fitted maximal effect; on the % scale 0 is the no-effect control and ±100 the full control effect
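Infected RBCs, 2% Hct / 0.05% parasitemia final; luciferase-reporter P. falciparum; cpd 96 h, 37 C, 5% CO2; luciferase detection reagent; luminescence.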
Shiga inhibitor: blocks Shiga toxin action in Vero cells; Vero cells, Shiga toxin protein synthesis inhibition reporter; AID 2315; 290,000 compounds, 9.2% hits; inhibition, % at 38.7 µM; in the data active means inhibition mostly above about 28%, no sharp cut-off; inactive means mostly below about 43%; further: 0% is about no effect
HCV inh: HCV inhibition. AID 651820. 340,000 compounds, 3.4% hits. Huh7.5.1 HCVcc-Cre infection, luciferase reporter, 44 h. Potency, µM (highest dose often 41.8 µM), for inactives: at the top dose activity change, negative = inhibition, hits mostly inhibitors; further: potency means the concentration at half of the fitted maximal effect; on the % scale 0 is the no-effect control and ±100 the full control effect
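Infectious HCVcc-Cre (~0.5 moi) was added to cells just after compound, with cells seeded 4 h earlier at 1,000 per well. Luciferase activity after 44 h culture reported infection; substrate was incubated 15 min at room temperature before reading.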
HCMV antiviral: blocks human cytomegalovirus replication. HFF cells, HCMV-luciferase reporter, 72 h; stronger effect = lower value. activity change, negative = inhibition, % at 57.5 µM. 410,000 compounds, 4.5% hits. AID 1259415; in the data active means activity change below about -60%; inconclusive means no clear call, values can overlap the other calls; inactive means above about -39%; further: on the % scale 0 is the no-effect control and ±100 the full control effect
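Human foreskin fibroblasts infected with luciferase-reporter HCMV at MOI 1 PFU/cell, compounds at two doses. Luciferase measured 72 h post infection; normalized to buffer-only basal and Salinomycin (10uM) controls.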
CHX counter: counter-screen for Shiga toxin inhibitors: cycloheximide protein synthesis inhibition. cell reporter, cycloheximide protein synthesis inhibition counterscreen. 300,000 compounds, 12% hits. max response, %; in the data active means max response mostly above about 13%, no sharp cut-off; inactive means mostly below about 14%; further: read at 38.3 µM for the half of the compounds with a filed dose; 0% is about no effect
Pf growth 48h: inhibits P. falciparum growth in the first generation, 48 h; P. falciparum luciferase growth in erythrocytes, 48 h; Potency, µM (doses to about 28.7 µM), for the others: at the highest dose activity change, negative = inhibition, actives largely listed as inhibitors; 310,000 compounds, 5.9% hits; further: potency means the concentration at half of the fitted maximal effect; on the % scale 0 is the no-effect control and ±100 the full control effect
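Cell-based growth assay: transgenic P. falciparum expressing firefly luciferase, cultured in red cells within RPMI 1640 containing 0.5% w/v Albumax, 24 mM bicarbonate and gentamycin. A drop in luciferase activity indicates inhibition.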
An asterisk follows results filed as active; ? = inconclusive; nt = not tested or not shown; [ ] = dose if it differs, or a comment. Sampled rows, rich in hits. Any-hit rate of the full collection: about 21%. Unless noted, the call rests on the fitted dose curve; in most records, active means well fitted inhibition curve with a large enough effect; inconclusive means small, poorly fitted or top-dose-only effect, or another doubt; inactive means no such curve, though single readings can be large or run the other way.

SMILES	Pf growth 96h	Shiga inhibitor	HCV inh	HCMV antiviral	CHX counter	Pf growth 48h
CCOC(=O)CN1NC2(CCCCCCC2)NC1=S	22.9%	13.3	2.5%	19.6	2.0	-24.6%
CC(C)c1ccc(NC(=S)Nc2ccc3[nH]c(=O)[nH]c3c2)cc1	28.8%	23.8*	4.7%	-39.6	13.9	12.3%
Cc1nn(-c2ccccc2)c(Cl)c1/C=N/Nc1nncc(=O)[nH]1	-8.0%	42.6	4.5%	0.0	11.7*	6.7%
C=COCCNC(=O)Nc1ccc(Cl)c(Cl)c1	27.2%	54.1*	10µM*	-60.2*	30.7*	-82.3%
O=C(CCc1ccccc1)Nc1ccc2c(c1)OCCO2	17.4%	66.7*	11.4%	71.0	47.7*	9.0%
Cc1cccc(/C(N)=N/OC(=O)Cc2cccs2)c1	138.4%	96.4*	2.7%	23.4	68.4*	177.6%
COc1ccc(Nc2cc(Cl)nc(N)n2)cc1	6.3%	35.6	8.6%	43.7	29.4*	73.2%
COc1ccccc1NC(=O)Cn1cc(C(=O)C2CC2)c2ccccc21	0.4%	1.3	-11.2%	50.6	-0.4	?
CC1(C)CN(c2ccc(F)cc2)C1=O	3.1%	-10.1	10.7%	-5.4	-6.4	21.7%
COc1ccc(-c2csc(NC(=O)CC(NC(C)=O)c3ccccc3)n2)cc1OC (stereo not drawn)	-20.0%	-11.2	?	14.3	-3.3	8.1%
CC(C)(C)OC(=O)N1CCC(c2nnc(SCc3ccccc3)o2)CC1	nt	nt	nt	0.4	nt	nt
COc1ccc(OC)c(NC(=O)c2cc3sccc3n2C)c1	2.5%	29.1	?	30.6	5.6	27.0%
CN(C)CCCNc1cc(-c2ccccc2)nc2cc(-c3cccc(F)c3)nn12	-13.9%	-33.3	?	33.0	-8.9	?
COc1ccc(CCNC(=O)Cc2cc(OC)c(OC)cc2Br)cc1OC	-61.3%[5.75 µM]	20.2	23.0%	9.9	15.8*	?
Cc1nc2c3ccccc3nc(NNC(=O)CCC(=O)N3CCN(c4cccc(C(F)(F)F)c4)CC3)n2n1	nt	nt	nt	-16.8	nt	nt
Cn1c(C(=O)N2CCC(C(=O)N3CCN(Cc4ccc5c(c4)OCO5)CC3)CC2)cc2sccc21	10.4µM*	10.2	?	-27.4	-5.9	?
Cc1ccc(C(=O)C2CCN(CC(=O)NC3CCCC3)CC2)cc1	3.0%	-11.6	-9.3%	-24.5	-5.0	10.4%
Cc1noc(C)c1CSCC(=O)Nc1ccc(S(=O)(=O)C(F)F)cc1	4.65µM*	nt	?	7.0	nt	-18.2%
Nc1n[nH]c(-c2ccc(F)cc2)n1	-7.5%	13.4	7.8%	47.2	7.9	18.6%
O=C(Nc1nc(-c2cccc([N+](=O)[O-])c2)cs1)c1cccc([N+](=O)[O-])c1C(=O)O	11.6%	24.5	-0.8%	34.6	2.0	10.5%
COc1ccc(C(c2nnnn2Cc2ccccc2)N2CCN(c3nc4ccccc4s3)CC2)cc1 (stereo not drawn)	nt	-8.2	?	-13.0	-3.3	5.22µM*
CSc1nc(O)c(C(c2ccc(O)cc2)c2c(O)nc(SC)[nH]c2=O)c(=O)[nH]1	35.5%	nt	13.0%	-68.7*	-1.5	-12.1%
O=c1[nH]ncc(N/N=C\c2cccnc2)c1Cl	33.2%	17.3	25.1%	54.6	-2.5	12.6%
Cc1ccc2c(CNC3CCCC3)c(C(=O)O)n(Cc3ccc(F)cc3)c2c1	nt	nt	nt	6.8	nt	nt
Cc1ccc2c(c1)-c1cc(C)nn1C(c1ccc3c(c1)OCO3)N2 (stereo not drawn)	?	28.5	14.1µM*	10.9	16.0*	-21.9%
SMILES	Pf growth 96h	Shiga inhibitor	HCV inh	HCMV antiviral	CHX counter	Pf growth 48h
O=C(CC1C(=O)NCCN1C(=O)Nc1ccccc1)Nc1ccc(F)cc1 (stereo not drawn)	-3.9%	-1.6	12.9%	34.3	-1.1	8.9%
Cc1nn(-c2cc(N3CCCC3)ccc2[N+](=O)[O-])c(=O)c2ccccc12	?	-5.3	?	24.5	-1.6	nt
Cc1nc(C)c(C(=O)NCCC(c2ccccc2)c2ccccc2)o1	?	10.9	10µM*	?	6.6	-15.5%
CC(C)(C)C(=O)Nc1ccc(-c2cc3cc(Cl)ccc3o2)cc1	141.5%	124.4*	-2.8%	-20.6	80.9*	112.8%
CCOc1ccccc1C(=O)N[C@H](C(=O)OCc1cc(=O)oc2cc(C)ccc12)C(C)C	?	17.1	10µM*	-22.6	26.3*	?
COc1ccc(CCNC(=O)Cc2ccc(Cl)cc2)cc1OC	-10.3%	nt	4.2%	-12.8	1.7	-3.6%
C=CCC1(CC=C)CCCN1C(=O)c1cc(COc2ccccc2SC)on1	-12.1%	-7.4	?	-5.4	5.5	14.7µM*
O=S(=O)(Nc1ccc(Cl)cc1NS(=O)(=O)c1ccccc1)c1ccccc1	nt	nt	0.501µM*	-28.6	nt	nt
C/C(=N\NC(=O)CC1N=C(Cc2ccccc2)NNC1=O)c1ccc(Br)cc1 (stereo not drawn)	?	-9.3	4.8%	6.4	-1.1	70.7%
O=C(N/N=C\c1cn(-c2ccccc2)nc1-c1ccccc1)c1ccc2c(c1)OCO2	11.7µM*	23.1	12.6µM*	-12.8	15.6*	?
CCOc1ccc(S(=O)(=O)N2CCC(C(=O)N3CCN(Cc4ccccc4)CC3)CC2)cc1	0.5%	-9.5	?	5.4	5.5	9.28µM*
Cc1ccc(NC(=O)Cn2cc(C(=O)C3CCCCC3)c3ccccc32)c(C)c1	nt	nt	nt	-6.1	nt	nt
Cc1ccc(OCc2cc(C(=O)N3CCC(C(O)C(C)C)CC3)no2)cc1C (stereo not drawn)	?	51.5*	-22.0%	30.8	24.5*	-6.6%
Nc1c(C(=O)Nc2ccccc2)sc2nc(N3CCOCC3)c3c(c12)CCCC3	nt	nt	nt	-12.3	nt	nt
COc1ccc(CCCc2nnc(SCc3nc4ccccc4c(=O)[nH]3)n2C)c(C)c1	?	14.9	1.2%	-32.9	0.7	?
C[N+](C)(CCOc1ccccc1)Cc1ccccc1	nt	nt	-27.3%	15.4	nt	nt
O=C(CSc1ccc(-c2cccs2)nn1)N1CCCCC1	-29.2%	52.0*	-11.0%	?	46.3*	98.6%
CCC(=O)Nc1cccc(C2=NOC3(C2)C[C@H](C(N)=O)N(C(=O)CC#N)C3)c1 (stereo partly drawn)	62.9%	-9.9	-4.5%	-8.8	-2.7	57.3%
COc1ccc(NC(=O)CCn2cnnn2)cc1	nt	nt	nt	2.5	nt	nt
O=C(N/N=C/c1ccnc2ccccc12)c1ccccc1O	?	32.5	4.6%	-4.7	26.8*	?
COC(=O)c1ccc(NC(=O)Nc2ccc3c(c2)OCO3)cc1	?	87.0*	-13.3%	nt	49.9*	7.5%
COc1ccccc1-n1ccnc1SCC(=O)NCc1ccco1	10.4µM*	-6.5	26.5%	5.1	-0.3	?
Cc1ccc(-n2nc(CO)c(C(=O)NC(C)CCCc3ccccc3)n2)cc1 (stereo not drawn)	nt	nt	nt	-17.1	nt	nt
O=C(CNC(=O)c1ccc(Br)o1)Nc1ccc(N2CCCCCC2)cc1	10.4µM*	nt	19.0%	-11.9	nt	39.1%
O=C(N/N=C/c1ccccc1[N+](=O)[O-])c1ccc2c(c1)OCCO2	202.4%	61.0*	?	-27.8	32.7*	115.4%
O=C(/C=C/c1ccc([N+](=O)[O-])cc1)N1CCN(c2ccccc2F)CC1	20.7%	46.0*	17.5%	-5.4	14.9*	21.1%
